{
  "source": "PubChem BioAssay (NCI)",
  "note": "About 83,000 compounds went through this panel and 20% of them were active in at least one assay; those are over-represented in the sample as a whole.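 Results are percent growth after 48 hours of single-concentration exposure. 100 means growth as in untreated cells, lower positive values show inhibition; negative values down to -100 show cell death.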 Activity calls are given as the source filed them. The calls were made as follows: active = growth percent below 10; inactive = the rest.",
  "data": [
    {"system": "HCC-2998 colon", "assay": "NCI-60 one-dose screen, 48 h (100 = growth as untreated, 0 = no growth, -100 = all killed)", "settings": "10 µM", "values": [
      {"smiles": "CCOC(=O)C1=C(C)N=C2Sc3cccc(OC)c3N2[C@H]1c1ccccn1", "growth": "93.2% (inactive)"},
      {"smiles": "CNC(=O)c1cc(Oc2cccc3nc(Nc4ccc(Oc5ccccc5)cc4)ccc23)ccn1", "growth": "94% (inactive)"},
      {"smiles": "COc1ccc(-c2nc(N)ncc2Oc2ccccc2OC)c(O)c1", "growth": "50.6% (inactive)"},
      {"smiles": "CSc1nc2ncncc2[nH]1", "growth": "108% (inactive)"},
      {"smiles": "Nc1c2c(c(O)c3c1=C(CO)C=N3)=NCCS2=O", "note": "(stereo not given)", "growth": "-87.8% (active)"},
      {"smiles": "CC(C)=CCc1cc2c(cc1O)C1=C(C(=O)C3=C(NCCS3(=O)=O)C1=O)C(C=C(C)C)O2", "note": "(stereo not given)", "growth": "32.4% (inactive)"},
      {"smiles": "CC/C=C\\C[C@H]1C/C=C2/C(=O)C=C[C@@H]2C/C=C\\CCCC(=O)O1", "growth": "-79.4% (active)"}
    ]},
    {"system": "KM12 colon", "assay": "NCI-60 one-dose screen, 48 h (100 = growth as untreated, 0 = no growth, -100 = all killed)", "settings": "10 µM unless noted", "values": [
      {"smiles": "CO/C=C/C(=O)c1cc2cnc3c(=N)cc(NC(=O)C(C)C)c([nH]1)c23", "growth": "-23.9% (active)"},
      {"smiles": "Cc1cc2c(-c3nc4ccccn4c3Nc3cccc4ccccc34)c(O)c(O)cc2c(O)c1-c1c(C)cc2c(-c3nc4ccccn4c3Nc3cccc4ccccc34)c(O)c(O)cc2c1O", "growth": "20.1% (inactive)"},
      {"smiles": "Cc1cc(N2CCOCC2)nc(N(CCNc2ccnc3cc(Cl)ccc23)Cc2cccs2)n1", "growth": "26.4% (inactive)"},
      {"smiles": "CCCCCCCC(=O)SCC/C=C/[C@@H]1CC(=O)NCc2cc(ccn2)C2=N[C@@](C)(CS2)C(=O)N[C@@H](C(C)C)C(=O)O1", "growth": "-3.5% (active)"},
      {"smiles": "Cc1sc2c(c1C)c(=O)nc1c(-c3nc4ccccc4s3)n[nH]n12", "growth": "98.7% (inactive)"},
      {"smiles": "CC(C)(C)CC(C)(C)Nc1c(-c2c(O)c3ccccc3oc2=O)nc2c(Cl)cc(C(F)(F)F)cn12", "growth": "103% (inactive)"},
      {"smiles": "CCOc1cccc(/C=N/NC(=O)c2ccccc2Nc2ccnc(C(F)(F)F)c2)c1O", "growth": "33.2% (inactive)"},
      {"smiles": "Cc1cc2c(-c3nc4ccccn4c3NC3CCCCC3)c(O)c(O)cc2c(O)c1-c1c(C)cc2c(-c3nc4ccccn4c3NC3CCCCC3)c(O)c(O)cc2c1O", "growth": "29.6% (inactive)"},
      {"smiles": "C=CCC(=O)N[C@H](/C=C/C(=O)O)Cc1ccc(-c2cc(Cl)cc(Cl)c2)cc1", "growth": "98.5% (inactive)"},
      {"smiles": "CN1CCN(c2nc(NCCNc3ccnc4cc(Cl)ccc34)c3ccccc3n2)CC1", "growth": "29.2% (inactive)"},
      {"smiles": "C[C@@H](C[C@H](CCO)c1cc(C(F)(F)F)cc(C(F)(F)F)c1)c1ccc2ccccc2c1", "growth": "71.3% (inactive)"},
      {"smiles": "C=C1C(=O)O[C@H]2[C@H]1CC/C(Cn1cc(-c3cc(C)c(C)cc3C)nn1)=C\\CC[C@@]1(C)O[C@@H]21", "growth": "14.1% (inactive)"},
      {"smiles": "COc1ccc2c(CCCc3ccc(Cl)cc3Cl)c3[n+](cc2c1OC)CCc1cc2c(cc1-3)OCO2", "growth": "-55.3% (active)"},
      {"smiles": "CCN1CCN(c2cc(C)nc(N(CCCNc3ccnc4cc(Cl)ccc34)Cc3ccc4c(c3)OCO4)n2)CC1", "growth": "29.8% (inactive)"},
      {"smiles": "O=C1CC(c2ccc(Cl)cc2)c2ncn(-c3cccc(Cl)c3)c2N1", "note": "(stereo not given)", "growth": "54.1% (inactive)"},
      {"smiles": "Cc1ccccc1Nc1nc2nonc2nc1Nc1cccc(C)c1C", "growth": "53.8% (inactive)"},
      {"smiles": "Fc1ccc(NCc2cn(-c3ccccc3)nc2-c2ccc(OCc3ccccc3)cc2)cc1Cl", "growth": "98% (inactive)"},
      {"smiles": "CCCCCCCC(=O)SCC/C=C/[C@@H]1CC(=O)NCc2cccc(n2)C2=N[C@@](C)(CS2)C(=O)N[C@@H](C(C)C)C(=O)O1", "growth": "3.74% (active)"},
      {"smiles": "COC(=O)C1CCc2sc3ncnc(Nc4cn[nH]c4C(=O)Nc4ccc(CN5CCN(C)CC5)cc4)c3c21", "note": "(stereo not given)", "growth": "9.84% (active)"},
      {"smiles": "C=CC(=O)N(C)[C@H]1C[C@H]2OC(C)(C1OC)n1c3ccccc3c3c4c(c5c6ccccc6n2c5c31)C(=O)NC4", "note": "(stereo not given in full)", "growth": "9.67% (active)"},
      {"smiles": "Cc1cc(N(CCNc2ccnc3cc(Cl)ccc23)Cc2ccc3c(c2)OCO3)nc(N2CCN(C)CC2)n1", "growth": "62.6% (inactive)"},
      {"smiles": "CN1CCN(CCCOc2cccc3nc(Nc4ccc(Cl)c(C(F)(F)F)c4)ccc23)CC1", "growth": "-78% (active)"},
      {"smiles": "Nc1c2c(c(O)c3c1=C(CO)C=N3)=NCCS2", "growth": "-70.4% (active)"},
      {"smiles": "Cc1cc(O)c2c(c1)C1OC(=O)CCCCCN1C1=C2C(=O)c2cccc(OC3CC(O)C(O)C(C)O3)c2C1=O", "note": "(stereo not given)", "growth": "83.4% (inactive)"},
      {"smiles": "CC1(C=O)NC(=O)NC1=O", "note": "(stereo not given)", "growth": "108% (inactive)"},
      {"smiles": "COc1ccc(Nc2ncccc2NC(=O)c2cn(Cc3cccc(Oc4ccccc4)c3)nn2)cc1", "growth": "84.8% (inactive)"},
      {"smiles": "OCCNC(=S)Nc1ccc(-c2nc(N3C[C@H]4CC[C@@H](C3)O4)c3cccn3n2)cc1", "growth": "12% (inactive)"},
      {"smiles": "O=C(c1ccccc1)C(c1ccccc1)N1CCOCC1", "note": "(stereo not given)", "growth": "99.1% (inactive)"}
    ]}
  ]
}
